# In paper PMC7826789 (International Journal of Molecular Sciences, 2021):
# Assays:
# Conditions in all cases: Compound Concentration (nM):1000
# KIT-autoinhibited = tested on: KIT-autoinhibited
# KIT = tested on: KIT
# LATS1 = tested on: LATS1
# LATS2 = tested on: LATS2
# LCK = tested on: LCK
# LIMK1 = tested on: LIMK1
# LIMK2 = tested on: LIMK2
# LKB1 = tested on: T1, LKB1
# T1 construct: gene STK11
# LOK = tested on: T2, LOK
# T2 construct: gene STK10
# LRRK2(G2019S) = tested on: LRRK2(G2019S)
# 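Further: KINOMEscan scanMAX binding as percent activity remaining versus control; lower means stronger binding.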
SMILES,Percent Control (KIT-autoinhibited) [%],Percent Control (KIT) [%],Percent Control (LATS1) [%],Percent Control (LATS2) [%],Percent Control (LCK) [%],Percent Control (LIMK1) [%],Percent Control (LIMK2) [%],Percent Control (LKB1) [%],Percent Control (LOK) [%],Percent Control (LRRK2(G2019S)) [%]
NS(=O)(=O)c1ccc(N/N=C2\C(=O)Nc3ccc(Cl)cc32)cc1 [GW280670X],42,90,100,98,96,100,100,100,100,70
NS(=O)(=O)c1ccc(N/N=C2\C(=O)Nc3ccc(-c4cnco4)cc32)cc1 [GW276655],81,58,56,65,89,60,67,100,92,17
CN1CCN(C(=O)c2ccc(NC(=O)Nc3ccc(N(C)c4ccnc(Nc5ccc(CS(C)(=O)=O)cc5)n4)cc3)cc2)CC1.Cl [GW830263A],35,0,68,59,85,61,43,76,0.4,71
COc1cccc(-n2ncc3c(N/N=C/c4ccncc4)ncnc32)c1 [GW784752X],100,91,100,100,35,99,100,100,100,96
Cc1cc(O)cc(C)c1/C=C/c1cncc(C(N)=O)c1 [GW435821X],77,2.1,100,96,25,100,100,100,100,74
COc1ccccc1-c1cc(/C=C2\C(=O)Nc3ncc(Br)cc32)cc(Br)c1O [GW442130X],100,70,100,100,100,100,100,73,100,93
COc1cc(C=NNc2ncnc3c2cnn3-c2ccccc2)ccc1O [GW513184X],100,42,90,100,34,100,100,69,100,100
CC1=C(C(=O)Nc2ccc3[nH]ncc3c2)C(c2ccc3ccccc3c2)CC(=O)N1 (stereo not drawn) [GSK270822A],100,80,66,7,33,100,88,100,100,77
COc1ccc2[nH]c3c4[nH]c5ccc(OC)cc5c4c4c(c3c2c1)C(=O)NC4=O [GW296115X],72,24,100,43,85,91,81,99,88,2.6
CN(C)c1cc2c(Nc3ccc4c(cnn4Cc4ccccc4)c3)ncnc2cn1 [GW282974X],100,100,100,65,77,100,,100,20,93
CC(C)COC(=O)c1ccc2c(c1)/C(=C/Nc1ccc(S(N)(=O)=O)cc1)C(=O)N2 [GW416981X],85,100,100,91,100,100,100,100,100,36
COc1ccc2c(-c3ccnc(Nc4cccc(OC(F)(F)F)c4)n3)cnn2n1 [GW810372X],81,86,100,91,100,94,100,100,100,86
CC1=C(C(=O)Nc2ccc3[nH]ncc3c2)C(c2ccc(Cl)c(Cl)c2)CC(=O)N1 (stereo not drawn) [GSK299115A],100,100,60,1.5,80,94,63,100,71,100
COC(=O)Nc1nc2ccc(Oc3ccc(NC(=O)Nc4cc(C(F)(F)F)ccc4F)cc3)cc2s1.Cl [GW693917A],87,0.5,100,80,2.2,43,62,100,0.6,74
NS(=O)(=O)c1ccc(N/N=C2\C(=O)Nc3ccc(C(=O)NCCc4c[nH]cn4)cc32)cc1 [GW300660X],93,100,100,100,100,100,100,100,100,71
Cl.O=S1CCN(Cc2ccc(-c3ccc4ncnc(Nc5ccc(OCc6ccccc6)c(F)c5)c4c3)o2)CC1 [GW576924A],100,100,100,100,100,100,100,100,100,100

SMILES,Percent Control (KIT-autoinhibited) [%],Percent Control (KIT) [%],Percent Control (LATS1) [%],Percent Control (LATS2) [%],Percent Control (LCK) [%],Percent Control (LIMK1) [%],Percent Control (LIMK2) [%],Percent Control (LKB1) [%],Percent Control (LOK) [%],Percent Control (LRRK2(G2019S)) [%]
C/C(Nc1ccc(S(N)(=O)=O)cc1)=C1/C(=O)Nc2ccccc21 [GW335962X],28,99,100,83,91,100,94,86,79,47
COc1ccc2cc(-c3c(-c4ccncc4)nc(-c4ccc(S(C)(=O)=O)cc4C)n3C)ccc2c1 [SB-633825],91,74,67,70,54,74,29,100,1.3,90
CN(C)CCNC(=O)Nc1ccc(N(C)c2ccnc(Nc3ccc(CS(C)(=O)=O)cc3)n2)cc1.Cl [GW830900A],59,0.1,92,88,93,85,100,83,14,76
Nc1ncnc2occ(-c3ccc(NC(=O)Nc4cc(C(F)(F)F)ccc4F)cc3)c12 [GW770249X],31,0,100,91,25,100,94,83,0.4,81
COc1cc2ncnc(Nc3ccc4c(cnn4Cc4ccccc4)c3)c2cc1OC.Cl [GW282449A],100,100,100,100,23,95,100,100,13,100
COc1cccc(-c2c[nH]c3c(N/N=C/c4ccncc4)ncnc23)c1 [GW814408X],38,5,100,89,7.5,100,84,88,100,89
CCS(=O)(=O)c1ccc(OC)c(Nc2ncc(-c3cccc(F)c3)o2)c1 [GW621970X],14,13,94,100,25,100,100,100,100,100
C[C@@H](Oc1cc(-n2cnc3ccc(OC4CCN(C)CC4)cc32)sc1C(N)=O)c1ccccc1Cl [GSK579289A],81,32,100,65,82,100,100,100,3.3,75
NS(=O)(=O)c1ccc(N/N=C2\C(=O)Nc3ccc(C(=O)NCc4ccncc4)cc32)cc1 [GW300657X],99,87,100,67,100,100,90,100,100,89
COc1cc(/C=N/Nc2ncnc3[nH]ncc23)ccc1O [GW578748X],57,56,100,52,42,100,100,100,100,49
CCc1ccc(Oc2nccc(-c3c(-c4ccc(F)cc4)ncn3C3CCNCC3)n2)cc1 [SB-242719],100,83,100,70,74,75,100,84,97,83
COc1cc(N2CCN(C(C)C)CC2)ccc1Nc1nc(Nc2ccc(F)cc2C(=O)NC[C@@H](O)CO)c2cc[nH]c2n1 [GSK1392956A],100,100,100,95,100,92,75,81,100,5.4
Cl.O=C(O[C@H]1CN[C@H](C#Cc2cc3ncnc(Nc4ccc5c(cnn5Cc5ccccc5)c4)c3s2)C1)N1CCOCC1 [GSK200398A],96,100,100,100,81,100,100,100,63,84
O=C(Nc1n[nH]c2nc(-c3ccc(O)cc3)c(Br)cc12)C1CC1 [SB-725317],86,84,100,94,83,100,100,100,95,96
Cl.c1ccc(Cc2nc3ccc(Nc4ncnc5ccccc45)cc3[nH]2)cc1 [GR269666A],100,94,100,100,88,100,100,100,100,100
